The full list was thinned out, with hits kept by preference.
Pf Dd2 growth: blocks in vitro growth of P. falciparum Dd2. P. falciparum Dd2 growth, SYBR Green, 72 h. Potency, µM (doses to about 28.9 µM), for inactives: at the highest dose activity, negative = inhibition, hits mostly inhibitors. 4.3% of 120,000 active; active means well fitted inhibition curve with a large enough effect;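 further: plate controls were DMSO vehicle for no effect and reference drug for full effect; nearly all actives have a fitted effect of over 65% in size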
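Infected erythrocytes (Dd2, 0.3% parasitemia, 2.5% hematocrit final) are added to compound in RPMI-1640/Albumax II medium, grown 72 h at 37C in low oxygen, then lysed with saponin/Triton-X containing SYBR Green and read by fluorescence.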
Numbers without * were called inactive; i = inactive; [ ] = another dose, or the depositor's remark. Potency means the concentration at half of the fitted maximal effect.

SMILES | Pf Dd2 growth
CCn1cc(C(=O)N2C[C@@H](COC)[C@H](c3nc(C)no3)C2)cn1 | 24%
COc1cc2c(cc1OC)C(C[C@H]1CN(C(=O)Nc3ccc(F)cc3)CC[C@H]1CC(=O)O)=NCC2 | -22%
Cc1cc(C(F)(F)F)nn1CC(=O)NCCn1c(C)cnc1C1CCC1 | -3%
COc1cccc(N2C(=O)CSC23C(=O)N(Cc2ccccc2F)c2ccccc23)c1 (stereo not given) | -19%
CC(C)Oc1ccc(C(=O)N2CCCN(S(C)(=O)=O)c3ccccc32)cc1 | i
CCc1ccc(N2C(=O)CSC23C(=O)N(Cc2ccc(C)cc2)c2ccccc23)cc1 (stereo not given) | -21%
CCOc1ccc(NC(=O)CSC2=Nc3ccccc3C3=NC(CCC(=O)NCc4ccccc4)C(=O)N23)cc1 (stereo not given) | i
CN(C)C(=O)CCC(=O)N1CCN(Cc2ccccc2)CC(O)C1 (stereo not given) | 11%
CCOc1ccc(C(=O)NCCSc2c(C)[nH]c3ccccc23)cc1OCC | -28%
Cc1ccc(S(=O)(=O)c2cn(CC(=O)Nc3ccc(Cl)cc3)c3ccc(F)cc3c2=O)cc1C | i
CN(C)C(=O)CO[C@@H]1COCC[C@H]1NC(=O)c1cccc(-n2cccn2)c1 | -3%
COC(=O)N1CCC2(C1)C(=NC1CCCC1)NC(=O)N2c1cccnc1 (stereo not given) | -8%
O=C(CC[C@H]1NC(=O)c2ccccc2NC1=O)NCCc1nc(-c2ccccc2)cs1 | i
COc1ccc(CNC(=O)NCCc2noc(-c3ccncc3)n2)cc1 | -25%
CC(C)NC(=O)O[C@@H]1CC[C@]2(C)C(CC[C@@H](O)[C@H]2CC(=O)NCc2ccc(F)cc2)[C@]1(C)CO (stereo not given in full) | -10%
COc1ccc(CN2CCC3(C2)C(=O)N(C)c2ccccc23)cc1 (stereo not given) | -4%[44.1 µM]
COc1ccc(NC(=O)c2sc3nc4c(cc3c2N)CCCCCC4)c(OC)c1 | -13%
COc1ccc(C)cc1-c1ccc(COc2ccc3c(cnn3CCC(=O)O)c2)cc1 | i
CC(C)NC(=O)Cc1csc2nc(-c3ccccc3)cn12 | 40%
CCc1ccc(S(=O)(=O)c2cn(C)c3cc(N4CCN(CC)CC4)c(F)cc3c2=O)cc1 | 260%[5.79 µM]
CS(=O)(=O)N1CCc2cc(S(=O)(=O)NCc3ccccc3Cl)ccc21 | 3.2µM*
CCCNC(=O)[C@@H]1Cc2cn(Cc3c(C)noc3C)c3cccc(c23)[C@H](CC(C)C)N1 | 11µM*
CC(C)c1ccc(N2C(=O)CSC23C(=O)N(Cc2ccccc2)c2ccccc23)cc1 (stereo not given) | i
Cc1noc([C@H]2CCN(C(=O)Nc3ccc4c(c3)OCCO4)C[C@H]2NC(=O)C2CC2)n1 | 2%
Cc1ccc2oc(=O)n(CCC(=O)N3CCc4c(nc(C)[nH]c4=O)C3)c2c1 | -3%
SMILES | Pf Dd2 growth
CC1=C(C(=O)OCc2ccc(C)cc2)C(c2ccccc2C(F)(F)F)CC(=O)N1 (stereo not given) | 5.6µM*
CCN(CC)[C@H]1[C@@H]2OC[C@@H](O2)[C@@H](NCc2ccc(N(C)C)cc2)[C@@H]1O | i
COc1ccc(C2Cn3nnc(-c4nc(-c5ccc(F)c(F)c5)no4)c3CO2)cc1 (stereo not given) | i
CCOc1ccc2c(n1)CCN(C(=O)Cc1cccc(F)c1)C2 | 11%
COCC1CN(C2CCC2)CC12CCN(C(=O)c1cccs1)CC2 (stereo not given) | -11%
COc1ccc2nc(CO[C@H]3CN(Cc4ccc(S(C)(=O)=O)cc4)C[C@H]3F)[nH]c2c1 | i
O=c1[nH]cccc1-c1nccc(C2(c3ccccc3Cl)CCNCC2)n1 | -21%
CCCCN(C)C(=O)c1c(C)oc2ccn(Cc3ccc(F)cc3)c(=O)c12 | i
COc1ccc(S(=O)(=O)c2cn(C)c3cc(N4CCCCCC4)c(F)cc3c2=O)cc1 | 8.9µM*
COc1ccc(-c2cc(N3CCCC(NC(=O)c4ccc5[nH]ccc5c4)C3)n[nH]2)cc1 (stereo not given) | 10µM*
Cc1cc(=O)n(CC(=O)NC(C)CCc2ccccc2)c(N2CCOCC2)n1 (stereo not given) | i
COc1ccc(C(CNC(=O)COc2ccc(C)c(C)c2)N2CCCCC2)cc1 (stereo not given) | 11µM*
Cc1cc(C)cc(S(=O)(=O)c2cn(C)c3cc(N4CCCC4)c(F)cc3c2=O)c1 | i
COc1cccc(C(=O)Nc2cc3c(cc2C(=O)c2ccc(C)cc2)OCCO3)c1 | 4%
Cc1nn2c(c1-c1ccccc1C(C)C)N(Cc1ccc(C(=O)O)s1)CCC2 | -15%[44.1 µM]
O=C(Nc1cccc(-c2ccc(F)cc2)c1)C1CCCN1C(=O)c1ccncc1 (stereo not given) | -9%
Cc1ccc(CN2C(=O)c3ccccc3Sc3ccc(C(=O)OCc4ccco4)cc32)cc1 | -16%
COc1ccc(C(=O)Nc2ccc(-c3noc([C@@H]4CCCN4Cc4ccc(Cl)cc4)n3)cn2)cc1 | 11µM*
CC(=O)N(C[C@H]1O[C@@H](CC(=O)NC(C)C)[C@H](O)[C@@H]1O)C[C@H]1O[C@@H](CC(=O)NC(C)C)[C@H](O)[C@@H]1O | 21%
Cn1c(Cn2cccn2)nnc1C1CCCN(Cc2nc(C(N)=O)no2)C1 (stereo not given) | i
Cc1nn(C)c(C)c1CNC(=O)C1CCc2sc(C(=O)N3CCOCC3)cc2C1 (stereo not given) | 18%
COCCCNC(=O)c1sc2nc(C)c(C(=O)Nc3ccc(Cl)cc3)c(-c3ccc(Br)cc3)c2c1N | -9%
O=C1CCCCCN1CCC(=O)N1CCn2nc(Cc3ccccc3)cc2C1 | -20%
NC(=O)c1cccc(CN2CCC3(CC2)Cc2ccccc2N(C(=O)c2ccc(Cl)cc2)C3)c1 | 11µM*
O=c1cc(-c2ccncc2)oc2c(-c3ccccc3O)nccc12 | 1.8µM*
SMILES | Pf Dd2 growth
Cc1[nH]c2ccccc2c1SCCNC(=O)c1ccccc1F | -8%
Cc1ccccc1C(=O)N1CCc2nc(C(C)C)nc(-c3ccc(O)cc3)c2C1 | -1%
Cc1ccc(C)c(N2CCN(CCCNC(=O)c3cnn(-c4cccc(Cl)c4)c3C3CCN(C(=O)OC(C)(C)C)CC3)CC2)c1 | 1.4µM*
COc1ccc(CNC(=O)c2ccc3c(c2)N(Cc2ccccc2)CCS3)cc1 | -6%
COc1ccc(C(=O)N2CCC(C(NC(=O)c3ccccc3C)C(=O)NCC(C)C)CC2)cc1 (stereo not given) | i
N#Cc1cccc(S(=O)(=O)N[C@@H]2CCOC[C@H]2OCc2cscn2)c1 | -6%
COC[C@@H]1CN(C(=O)c2ccc(F)c(F)c2)C[C@H]1C(N)=O | 3%
c1ccc(OCc2nc(C3CCCNC3)no2)cc1 (stereo not given) | 5.6µM*
CCc1csc(CNC2CCC3(CCNCC3)CC2)n1 | -12%
COCCNC(=O)CCc1c(C)nn(-c2ccc(F)cc2)c1Oc1ccccc1C | -8%
COc1cccc(CNC(=O)CN2C(=O)NC3(CCC(C)CC3)C2=O)c1 (stereo not given) | i
O=C1NC[C@@H](CCC(=O)N2CCC(O)CC2)N2C[C@@H](NCc3ccccc3)C[C@@H]12 | 6%[44.1 µM]
CC(C)CNC(=O)CN1CN(c2ccccc2)C2(CCN(C(=O)NC3CCCCC3)CC2)C1=O | 1.6µM*
COC[C@@]12CC[C@@H](N3CCOCC3)C[C@H]1CCN(c1nccc(N)n1)C2 | 7%
CN(Cc1ccc(N2CCCCC2)cc1)C(=O)CCC[C@H]1NC[C@@H]2C[C@H]1CN(Cc1ccccc1)C2 | 4.5µM*
C1=C(c2cc(-c3cccc4cn[nH]c34)cn3cncc23)CCOC1 | i
CN1C[C@H](NC2CCOCC2)CCC[C@@H](C(=O)NC2CC2)CC1=O | -14%[44.1 µM]
Cc1noc(C)c1[S+](=O)([O-])N1CCC2(C1)N=C(c1ccncc1)C(=O)N2 (stereo not given) | 5%
CC1(c2cccnc2)N(Cc2ccccc2)C(=O)OC12CCN(C(=O)COc1ccccc1)CC2 (stereo not given) | 6.3µM*
CCc1nncn1C1CCN(C(=O)c2cc(F)ccc2Cl)CC1 | -33%
